Bioassay records deposited in PubChem BioAssay by Broad Institute.
In the library only some 2.1% were active in any assay of this set; here they are far more common.
ARNT-TACC3 inh – disruptors of human ARNT/TACC3 interaction; Q9Y6A5; AlphaScreen His-ARNT PAS-B/GST-TACC3 binding, luminescence; TACC3 fragment carries E629A point mutation; inhibition, % at 9.99 µM; hit rate 0.66% among 390,000;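 active = mean inhibition of replicates at least 50% and at least half of replicates each reaching 50%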
PvdQ inh – P. aeruginosa PvdQ acylase inhibition; hit rate 0.063% among 340,000; inhibition, % at 10 µM; purified PvdQ acylase, fluorescence plate reader; in the data active = inhibition above about 30%, passing the limit was not always enough
Ecoli rRNA inh – inhibits bacterial ribosomal RNA function over humanized ribosomes. E. coli WT GFP vs humanized-ribosome RFP mutants, fluorescence, 24 h; active compounds read low; DMSO median 0, no signal -100. GFP signal change (wild-type ribosome), % (test concentration not listed). hit rate 1.6% among 350,000;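 active = significant combined selectivity score with lowered wild-type GFP, culture density cut under 30%, mutant RFP and density less affected; inactive = any of these conditions unmet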
ERAP1 inh – blocks human ERAP1 aminopeptidase activity; Q9NZ08; recombinant ERAP1, Leu-AMC fluorescence, 60 min; inhibition, % at 10.7 µM; hit rate 0.15% among 340,000; AID 652197;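 active = mean replicate inhibition of at least 30%, or all replicates individually reaching that 30% level; inactive = mean below 30% and not every replicate reaching it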
Target sequence (Q9NZ08 whole entry, looked up): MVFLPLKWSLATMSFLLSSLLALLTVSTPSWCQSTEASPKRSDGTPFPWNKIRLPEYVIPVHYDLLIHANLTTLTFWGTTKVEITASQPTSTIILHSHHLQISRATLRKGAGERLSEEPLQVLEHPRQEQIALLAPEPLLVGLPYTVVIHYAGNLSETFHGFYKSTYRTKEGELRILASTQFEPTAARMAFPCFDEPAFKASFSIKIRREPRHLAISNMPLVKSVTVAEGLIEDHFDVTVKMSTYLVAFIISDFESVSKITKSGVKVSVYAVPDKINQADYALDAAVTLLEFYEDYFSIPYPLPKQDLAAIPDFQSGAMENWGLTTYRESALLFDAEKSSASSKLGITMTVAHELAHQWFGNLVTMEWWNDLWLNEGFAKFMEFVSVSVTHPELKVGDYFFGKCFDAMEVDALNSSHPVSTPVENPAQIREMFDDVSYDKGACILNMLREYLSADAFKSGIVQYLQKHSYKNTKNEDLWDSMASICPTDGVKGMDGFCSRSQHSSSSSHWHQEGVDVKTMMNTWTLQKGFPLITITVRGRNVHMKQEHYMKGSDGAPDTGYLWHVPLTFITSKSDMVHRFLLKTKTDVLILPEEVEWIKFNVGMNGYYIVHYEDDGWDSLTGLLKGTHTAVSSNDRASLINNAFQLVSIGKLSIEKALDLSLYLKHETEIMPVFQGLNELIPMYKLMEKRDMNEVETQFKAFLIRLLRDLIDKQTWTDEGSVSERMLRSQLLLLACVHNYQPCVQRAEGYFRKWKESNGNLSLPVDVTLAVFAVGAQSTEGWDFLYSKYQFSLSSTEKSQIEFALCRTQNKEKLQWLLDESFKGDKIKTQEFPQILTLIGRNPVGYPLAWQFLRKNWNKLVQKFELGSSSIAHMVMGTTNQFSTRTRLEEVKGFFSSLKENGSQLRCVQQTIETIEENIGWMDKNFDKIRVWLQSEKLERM
F508del corr – correctors of CFTR F508del function in bronchial epithelial cells; CFBE cells, YFP halide quenching; stimulated with forskolin plus potentiator P3; % fluorescence drop versus neutral controls; activity (quench increase), % at 7.58 µM; hit rate 0.36% among 350,000; AID 720511;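 active = mean added fluorescence quench of at least 8% versus neutral control, with both replicates also reaching 8%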;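 also: cells transiently co-express mutant CFTR-F508del with the halide-sensitive YFP; corrector assay measuring rescue of mutant channel to the surface after 24 h compound exposure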
Each line names hits and unclear results; the compound was inactive in the other large screens.

C[C@H](CO)N1C[C@H](C)[C@H](CN(C)C(=O)C2CC2)OCc2cn(nn2)CCCC1=O	none (no result: PvdQ inh)
CCN(CC)CCC(=O)Nc1cccc2c1C(=O)c1ccccc1C2=O	F508del corr 24
COC(=O)C1(C)CCCC2(C)C3CCC(C(C)C)C(CO)C3C(CO)CC12 (stereo not given)	F508del corr 8.0 (no result: ARNT-TACC3 inh, PvdQ inh)
COc1cc(Br)cc(/C=N/N(CCO)C2=NS(=O)(=O)c3ccccc32)c1OC	Ecoli rRNA inh -22
Nc1ccc2nc(SCc3cccc(F)c3)sc2c1	Ecoli rRNA inh -31 (no result: F508del corr)
Cc1noc(C)c1CCC(=O)NC1CCCN(Cc2ccc(Cl)cc2)C1 (stereo not given)	ARNT-TACC3 inh 46
COc1cccc(/C=N/Nc2nc(N3CCCC3)nc(N3CCCC3)n2)c1O	Ecoli rRNA inh -18
COc1ccc(CCNC(=O)c2ccc(-c3ccc([N+](=O)[O-])cc3Cl)o2)cc1	Ecoli rRNA inh -23
CCCC#Cc1cnc2c(c1)C(=O)N([C@H](C)CO)C[C@@H](C)[C@H](CN(C)S(=O)(=O)c1ccccc1)O2	none (no result: PvdQ inh)
CCOC(=O)c1cc(OC(=O)c2cccs2)n(-c2ccccc2)n1	Ecoli rRNA inh -18
CC(C)NC(=O)Nc1cccc2c1O[C@H](CN(C)C(=O)Nc1ccc(F)cc1)[C@H](C)CN([C@H](C)CO)C2=O	none (no result: PvdQ inh)
ClC1(Cl)CC1CSc1nnc(-c2ccncc2)o1 (stereo not given)	Ecoli rRNA inh -19.0
CCNc1c([N+](=O)[O-])c(=O)n(CC)c2ccccc12	Ecoli rRNA inh -33 (no result: ARNT-TACC3 inh, PvdQ inh)
COc1ccc2c3c(n(C)c2c1)[C@H](CO)NCC31CCN(Cc2cc(-c3ccccc3)on2)CC1	F508del corr 12.0 (no result: ARNT-TACC3 inh, PvdQ inh)
COc1cnc(-c2ccccn2)nc1Sc1ccc(F)cc1	ARNT-TACC3 inh 45.7 (no result: F508del corr)
Cc1ccc(C(=O)CSc2nnnn2Cc2ccccc2)cc1C	Ecoli rRNA inh -27.8 (no result: ERAP1 inh)
COc1ccccc1C(=O)C1CCCN(C(=O)CCC(=O)c2ccccc2)C1 (stereo not given)	Ecoli rRNA inh -28
C[C@@H]1CN([C@@H](C)CO)C(=O)Cc2cc(NC(=O)NC3CCCCC3)ccc2O[C@@H]1CN(C)C(=O)NC1CCCCC1	none (no result: PvdQ inh)
CCN(CC)S(=O)(=O)c1ccc(C)c(NC(=O)CNc2cccc(S(=O)(=O)N3CCCC3)c2)c1	none (no result: ARNT-TACC3 inh)
COc1ccccc1Nc1nc(NCCO)nc(N2CCCC2)n1	ARNT-TACC3 inh active
CN1CCN(C(=O)C[C@@H]2CC[C@H]3[C@@H](COC[C@@H](O)CN3C(=O)c3ccc(F)cc3)O2)CC1	none (no result: PvdQ inh)
CO[C@@H]1CN(C)C(=O)c2cc(NC(C)=O)ccc2OC[C@H](C)N(C(=O)C2CC2)C[C@H]1C	none (no result: PvdQ inh)
COc1cccc([C@@H]2CC=C(C(=O)O)[C@H](c3cccc(Cl)c3)N2S(=O)(=O)c2ccc(C)cc2)c1	Ecoli rRNA inh -32
O=C(C[C@H]1C[C@@H]2c3cc(NC(=O)Nc4ccccc4F)ccc3O[C@@H]2[C@@H](CO)O1)NC1CCCCC1	none (no result: PvdQ inh)
C/C=C/c1ccc([C@H]2[C@@H](CO)N[C@@H]2CNC(=O)C2CCCCC2)cc1	none (no result: ARNT-TACC3 inh, PvdQ inh)
COc1cccc(S(=O)(=O)N(C)C[C@@H]2Oc3cc(C4=CCCCC4)ccc3S(=O)(=O)N([C@@H](C)CO)C[C@@H]2C)c1	none (no result: PvdQ inh, ERAP1 inh)
CC(=O)Nc1ccc2c(c1)C(=Nc1ccc(C)cc1)c1ccccc1-2	Ecoli rRNA inh -22.1
COc1cccc(S(=O)(=O)N2CCCCN3[C@@H](CO)[C@H](c4ccc(C#CCC(C)C)cc4)[C@@H]3C2)c1	none (no result: PvdQ inh)
COc1ccc(Cn2c(-c3ccc(C)cc3)c[n+]3ccccc23)cc1	Ecoli rRNA inh -34
C[C@@H]1CN([C@@H](C)CO)C(=O)c2cc(NC(=O)CCC(F)(F)F)ccc2O[C@@H]1CN(C)Cc1ccccc1	none (no result: PvdQ inh)
Cc1cc(/C=C2\SC(=S)NC2=O)c(C)n1-c1ccc(O)cc1	Ecoli rRNA inh -24
CCOC(=O)/C(=N\Nc1cccc(Cl)c1)Sc1nnc(-c2ccc(OC)cc2)n1C	ARNT-TACC3 inh 46 (no result: Ecoli rRNA inh, ERAP1 inh, F508del corr)
N#Cc1cccc(-c2ccc([C@@H]3[C@@H](CO)N4CCCCN(C(=O)Nc5cccc(F)c5)C[C@@H]34)cc2)c1	none (no result: PvdQ inh)
COc1cc(OC)cc(C(=O)Nc2cccc3ccccc23)c1	none
Cc1ccc(-c2cc(-c3n[nH]c(=S)o3)c3ccccc3n2)cc1	Ecoli rRNA inh -18.4
COc1ccc(/C=C/C(=O)Nc2cc(S(=O)(=O)N3CCOCC3)ccc2N2CCCC2)cc1OC	Ecoli rRNA inh -22
CCN1C(=O)[C@H]2[C@H]3CN=C(SCc4ccc(C#N)cc4)N3[C@@](CC)(C(=O)OC)[C@H]2C1=O	none
